15-hLO-2 inh: blocks human 15-lipoxygenase 2 activity; Potency, µM (series often up to 57.1 µM), for inactives: top-dose activity change, negative = inhibition, most hits filed as inhibitors; O15296; purified 15hLO-2, xylenol orange hydroperoxide absorbance; 0.56% of 110,000 active; AID 881; note: potency is the fitted concentration of half-maximal effect; nearly all actives have a fitted effect of over 60% in size
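Purified human 15hLO-2 (50 nM final) preincubated with compounds 15 min at room temperature in 25 mM Hepes pH 7.5, 0.01% Triton X-100, then 45 uM arachidonic acid added for 90 min; hydroperoxide detected via ferrous/xylenol orange, 573/405 nm absorbance ratio.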
IMPase cell inh: cell-permeable inhibitors of inositol monophosphatase (IMPase) | P97697 | CHO-M1 cells, IP1 accumulation, HTRF TR-FRET ratio | inhibition (IP1 accumulation), % at 46.1 µM | 120,000 tested, under 10 active; active = well fitted curve in the direction sought with a large enough effect in the signal ratio, not every such curve was filed as active; inconclusive = small, poorly fitted or top-dose-only effect, or a change in a side signal; inactive = no such curve, though single readings can be large or run the other way; the % refers to the signal ratio;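 note: cells stimulated with carbachol in lithium chloride buffer; plate controls were DMSO basal wells for no effect and reference inhibitor wells for full effect; higher means more IMPase inhibition seen as more IP1 and lower FRET ratio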
Target sequence (P97697 whole entry, looked up): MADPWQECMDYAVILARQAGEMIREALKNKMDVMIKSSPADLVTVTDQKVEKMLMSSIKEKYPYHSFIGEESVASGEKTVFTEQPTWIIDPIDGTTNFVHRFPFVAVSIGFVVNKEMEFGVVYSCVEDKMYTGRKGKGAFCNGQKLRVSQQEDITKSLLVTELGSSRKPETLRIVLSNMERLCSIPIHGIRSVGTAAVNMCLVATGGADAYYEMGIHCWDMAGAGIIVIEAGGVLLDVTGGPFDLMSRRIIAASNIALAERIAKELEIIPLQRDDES
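CHO-M1 cells (CHO stably expressing M1 receptor), compound up to 46 uM final, stimulated with carbachol (50 uM as added) in buffer with 50mM LiCl, pH 7.4, 30 min at 37C. Cytosolic IP1 read by TR-FRET; AC50 from Hill fits.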
PNC inhibitor: perinucleolar compartment assembly inhibition | 3.1% of 140,000 active | AID 2417 | PC3M PTB-GFP, PNC prevalence imaging, 16 h; hits give low values | activity change (PNC), negative = inhibition, % at 10 µM;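 active = readout at or below -70, meaning at least 70% loss of cells showing the perinucleolar compartment, a nuclear body marking cancer cells; inconclusive = readout between -30 and a set limit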;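 note: plate controls were DMSO wells for no effect and camptothecin positive control wells for full effect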
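PC3M cells stably expressing PTB-GFP, 750–1000 cells/well, treated 16 h at 37 °C with compound (23 nl of library stock), in duplicate. After paraformaldehyde fixation and Hoechst stain, imaged at 20x; PNC prevalence scored by image analysis.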
12-hLO inh: inhibitors of human 12-lipoxygenase (ALOX12); P18054; purified 12-hLO, xylenol orange hydroperoxide absorbance; Potency, µM (titrated, usually from 57.1 µM), for inactives: at the top dose activity change, negative = inhibition, usual class: inhibitors; 0.12% of 150,000 active; note: potency is the fitted concentration of half-maximal effect; nearly all actives have a fitted effect of over 55% in size
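Lipoxygenase turnover measured by absorbance at 573 and 405 nm after Fe-XO development. Human 12hLO 150 nM, arachidonate 40 uM, pH 7.0 Hepes buffer with detergent; 15 min compound preincubation, 30 min reaction.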
Active calls of the source: *; ? = inconclusive; · = no result given; ! = not confirmed by another sample; [ ] = remark or other dose. A selection: hits, their analogues and other compounds. The true share with any hit is near 3%. Unless noted, calls come from the whole dose curve; as a rule, active = well fitted curve in the direction sought with a large enough effect; inconclusive = small, poorly fitted or top-dose-only effect, or another doubt; inactive = no such curve, though single readings can be large; an effect the other way counts as inactive or inconclusive. Unless noted, % is set by controls: 0 for no effect and ±100 for the full control effect.

SMILES	15-hLO-2 inh	IMPase cell inh	PNC inhibitor	12-hLO inh
O=C(Nc1ccc2oc(=O)ccc2c1)c1cc2ccccc2o1	·	29	-119*	10%
CCc1nn2c(=O)c(S(=O)(=O)Nc3ccc(OC)c(Cl)c3)c(C)nc2s1	·	6	·	·
COC(=O)CNC(=O)COC(=O)C(Cc1ccccc1)NC(=O)c1ccco1 (configuration not stated)	9%	8	-115*	6%
O=C(O)CCCCCN1C(=O)/C(=C\c2ccncc2)SC1=S	·	·	-90*	4%
COc1cccc([C@@H]2Oc3ccc(OC)cc3C(=O)[C@H]2OC(=O)NCc2ccc3c(c2)OCO3)c1	·	·	?	-8%
Cc1ccc(/C=C(/C#N)C(=O)NC(=O)Oc2ccccc2)cc1	-5%	11	-101*	-3%
[N-]=[N+]=CC(=O)COC(=O)c1ccccc1	-5%[11.4 µM]	·	·	-1%[11.4 µM]
CCOC(=O)c1cc(C(=O)OCC)c(=O)[nH]c1C	·	·	16	-4%
COc1ccc(-c2csc(/C=C/c3ccc4c(c3)OCO4)n2)cc1OC	·	0	43	-6%
Cc1ccc(-c2csc3ncnc(OCC(=O)NC(=O)NCc4ccco4)c23)cc1	-21%	-4	-125*	-20%
CC(C)C[C@@H]1NC(=O)[C@H](CO)NC(=O)c2cc([N+](=O)[O-])cc(I)c2OCC[C@@H](C(N)=O)NC1=O	·	·	28	-1%
Cn1c2c(c3ccccc31)CCSC2=O	2%	-17	-26	-3%
Cc1cc(C(=O)NCCCn2ccnc2)sc1-c1ccccc1	51%	1	41	3%
CC(=O)c1noc(C)c1C(=O)Nc1nccs1	-5%	1	-93*	-2%
Cc1cc2cc(OCC(=O)O)ccc2n1C	·	?	-113*	-6%
Cc1cccc(-n2c(=O)[nH]c3c(C(N)=O)nc(C(C)C)nc32)c1	·	-6	-100*	1%
CCOC(=O)Cn1c(=O)oc2cc(S(=O)(=O)Nc3cc(OCC)ccc3OCC)ccc21	-3%	-2	-3	-7%
COc1ccc(CCCc2nnc(SCC(=O)Nc3ccc(OC)cc3)o2)cc1	·	14	·	·
CC(=O)Nc1ccc(OCC(O)CN2CCN(c3ccc(Cl)cc3)CC2)cc1 (configuration not stated)	·	14	-100*	2%
Cc1ccc(CNC(=O)CCCn2c(=O)c3ccccc3n(CC(=O)Nc3ccc(C)c(C)c3)c2=O)cc1	·	-5	·	·
CC(=O)c1cccc(NC(=O)c2ccc(NS(=O)(=O)c3c(C)noc3C)cc2)c1	-15%	-5	-17	-2%
Cc1cc(C)cc(C(=O)OCC(=O)Nc2cccc(S(=O)(=O)NC3=NCCCCC3)c2)c1	·	·	-96*	-4%
COCCn1c(=O)c(-c2cccs2)nc2cnc(N3CCNCC3)nc21	19%	·	·	·
Cc1cccn2c(=O)c3cc(C(=O)NCCCN4CCOCC4)n(C)c3nc12	-1%	7	-95*	3%
CC1SC(C)C(=O)N(CC(=O)NCc2ccc(F)cc2)C1=O (configuration not stated)	·	-3	?	2%
SMILES	15-hLO-2 inh	IMPase cell inh	PNC inhibitor	12-hLO inh
O=C(CSc1nc2c(sc3ccccc32)c(=O)n1Cc1ccco1)NCC1CCCO1 (configuration not stated)	-20%	-5	-89*	2%
CCOC(=O)C1CCN(C(=O)CSc2ccc(Cl)cc2)CC1	·	-2	-100*	2%
O=C(CC(c1ccccc1)c1ccccc1O)N1CCCC1 (configuration not stated)	-4%	-3	-88*	-2%
CC(C)C[C@@H](CC(=O)N[C@H](CC(=O)N[C@@H]1CCNC[C@H]1C(=O)N[C@H](CC(=O)N[C@@H](CCC(=O)O)CC(=O)O)Cc1ccccc1)C(C)C)NC(=O)[C@@H]1CNCC[C@H]1N	·	·	·	4%
O=C(O)C1CC=CCC1C(=O)Nc1ccc2c(c1)OCCO2 (configuration not stated)	·	12	-119*	9%
OC(C#CCN1CCCC1)c1ccccc1 (configuration not stated)	10%	10	-87*	-10%
C/C(Cn1cnc([N+](=O)[O-])n1)=N\NC(=O)c1cccc(F)c1	·	2	-88*	1%
Nc1ccc(N(c2ccccc2)c2ccc(N)cc2)cc1	0.63µM*	3	48	-29%
Cc1ccc(Nc2nnc(-c3ccc(C)c(S(=O)(=O)N4CCOCC4)c3)c3ccccc23)cc1	·	-16	·	·
O=C(NC1CCCCC1)C1CCN(c2cnccn2)CC1	-5%	0	-95*	2%
Cc1ccccc1S(=O)(=O)Nc1nc2ccccc2nc1N1CCc2ccccc2C1	·	-8	6	-3%
CSc1nnc(-c2cnccn2)n1CCCN1CCCC1=O	-1%	-11	4	-2%
S=C(NNc1ccc2ccccc2c1)NC1CCCCC1	·	10	-17	?
CCC(NC(=O)/C(=C\c1ccc2c(c1)OCO2)NC(C)=O)C(=O)O (configuration not stated)	·	·	-125*	3%
CC1CCC(NC(=O)Cn2c(=O)[nH]c3ccsc3c2=O)CC1 (configuration not stated)	-9%	-12	-27	-3%
CCN1CCN(C(=O)c2ccc(Sc3ccccc3Cl)c([N+](=O)[O-])c2)CC1	·	3	104	3%
CCN1C(=O)/C(=C/N2CC(C)CC(C)C2)SC1=S (configuration not stated)	-17%	-3	-89*	5%
Cc1cc(C(=O)N/N=C/c2ccc(C)o2)c2ccccc2n1	·	·	-94*	3%
COc1ccc(-n2cc(-c3ccccc3)nc2SC)cc1	·	3	-85*	-1%
COC(=O)[C@@]1(Cc2ccc(OC)cc2)[C@H]2c3cc(C(=O)N4CCCC4)n(Cc4ccsc4Br)c3C[C@H]2CN1C(=O)c1ccccc1	-4%	·	·	-2%
Cc1c(-c2ccccc2)nc2ccccc2c1C(=O)NCc1cccs1	·	-8	-18	-8%
CCn1c(SCC(=O)O)nnc1-c1cc2c(C)nn(-c3ccccc3)c2s1	-9%	-8	-4	0%
CC1(C)Cc2cccc(OCC(=O)N3CCN(S(=O)(=O)c4ccccc4F)CC3)c2O1	1%	7	-94*	-9%
O=C(C1=NNCC1c1ccccc1)C1CO1 (configuration not stated)	·	·	?	4%
